This assay concerns the target T1, Aspartate--tRNA(Asp/Asn) ligase (Mycobacterium tuberculosis (strain ATCC 25618 / H37Rv)) (UniProt P9WFW3).
T1 sequence (whole entry): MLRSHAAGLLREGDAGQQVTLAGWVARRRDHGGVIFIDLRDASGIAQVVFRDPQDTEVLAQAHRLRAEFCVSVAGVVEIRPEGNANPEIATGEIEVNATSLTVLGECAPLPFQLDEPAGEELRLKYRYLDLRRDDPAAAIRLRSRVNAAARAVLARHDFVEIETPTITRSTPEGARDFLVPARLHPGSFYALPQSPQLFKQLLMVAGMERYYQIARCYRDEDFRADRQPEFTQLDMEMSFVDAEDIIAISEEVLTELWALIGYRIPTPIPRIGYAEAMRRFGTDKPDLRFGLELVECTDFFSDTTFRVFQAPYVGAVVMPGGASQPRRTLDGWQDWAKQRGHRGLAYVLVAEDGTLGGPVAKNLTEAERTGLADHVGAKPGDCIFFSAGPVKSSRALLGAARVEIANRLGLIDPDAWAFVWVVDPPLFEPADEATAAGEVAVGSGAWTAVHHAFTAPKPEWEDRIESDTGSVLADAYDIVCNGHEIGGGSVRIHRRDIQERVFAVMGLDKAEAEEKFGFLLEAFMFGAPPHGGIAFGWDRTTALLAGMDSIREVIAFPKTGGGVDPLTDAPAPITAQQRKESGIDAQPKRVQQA
Description: Assay for Asp RNA synthetase-1 from Mycobacterium tuberculosis. Further details: scale not given: in the data most compounds retested in dose-response had high values. The class given is functional. The following applies: 30 µM.

Structures are written as SMILES.

`CSCCC1c2nc[nH]c2CCN1Cc1ccnc2ccccc12` (stereo unspecified): the Percent Effect came to 5.78%.

For `Cc1cc(N2CCN(Cc3ccc(C)o3)CC2)cc(C)n1`, the Percent Effect was -1.34%.

As to `CCN(CC)C(=O)CCNC(=O)Cc1nc(-c2ccco2)oc1C`, the Percent Effect is -1.21%.

`Cc1cccnc1NC(=O)C1CCCN1Cc1ccccc1` (stereo unspecified): the Percent Effect was -1.55%.

Consider `COc1ncccc1NC(=O)N1CCC(CN2CCOCC2)CC1`, for which the Percent Effect is -3.02%.

Take `CCC(C(=O)NC)N(c1cccc(C)c1)S(C)(=O)=O` (stereo unspecified): the Percent Effect was -2.86%.

For the compound `CCNC(=O)NC(=O)CSC(C)c1c(F)cccc1F` (stereo unspecified), the Percent Effect was -1.51%.

Consider `CCC(CO)N(Cc1ccccn1)C(=O)c1ccc2c(c1)CCO2` (stereo unspecified), for which the Percent Effect was -5.37%.

Regarding `Cc1nc2c(c(C)c1CC(=O)Nc1ccc(Cl)cc1)c(=O)[nH]n2C`, the Percent Effect was -4.86%.

As to `COc1nc(C)c(C(=O)N(C)Cc2nc(-c3ccccn3)no2)s1`, the Percent Effect turned out to be 1.83%.

Turning to `COc1ccc([C@@H]2CN(C(=O)CCC(F)(F)F)C[C@H]2NC(C)=O)cc1`, the Percent Effect was -2.84%.

These data come from ChEMBL document CHEMBL3988442, “University of Dundee, Small-Polar-MMV Screening Library” (2021).
